# Values joined by “and” are separate entries in the source; they are usually repeats but may differ in a detail not shown here. Identical values can stand only once. Results filed as inconclusive are left out. Active and inactive are the calls of the source. Unless noted, calls follow the shape of the full dose curve.
# Molecular target: Peroxisome proliferator-activated receptor gamma (Homo sapiens) (UniProt P37231)
# Assay: qHTS assay for small molecule antagonists of peroxisome proliferator-activated receptor gamma signaling (AID 588537; active = well fitted inhibition curve with a large enough effect in the signal ratio, with a control signal flat, not every such curve was filed as active; the % refers to the signal ratio;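 also: reporter cells co-stimulated with 50 nM rosiglitazone agonist during compound treatment; % of control where 0% means no effect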)
# Settings: HEK293 PPARg-UAS-bla, beta-lactamase ratio, antagonist mode; series mostly up to 76.8 µM; activity, negative = inhibition: at the top concentration
# Outline: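 Step one: plate 3000 HEK293 UAS-bla cells per well in medium with 1% stripped serum and hold 6-6.5 h at 37 C. Step two: add compound and 50 nM agonist for 16 h. Step three: CCF4 loading, fluorescence read.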
# Peroxisome proliferator-activated receptor gamma (Homo sapiens), sequence (P37231 whole entry, looked up): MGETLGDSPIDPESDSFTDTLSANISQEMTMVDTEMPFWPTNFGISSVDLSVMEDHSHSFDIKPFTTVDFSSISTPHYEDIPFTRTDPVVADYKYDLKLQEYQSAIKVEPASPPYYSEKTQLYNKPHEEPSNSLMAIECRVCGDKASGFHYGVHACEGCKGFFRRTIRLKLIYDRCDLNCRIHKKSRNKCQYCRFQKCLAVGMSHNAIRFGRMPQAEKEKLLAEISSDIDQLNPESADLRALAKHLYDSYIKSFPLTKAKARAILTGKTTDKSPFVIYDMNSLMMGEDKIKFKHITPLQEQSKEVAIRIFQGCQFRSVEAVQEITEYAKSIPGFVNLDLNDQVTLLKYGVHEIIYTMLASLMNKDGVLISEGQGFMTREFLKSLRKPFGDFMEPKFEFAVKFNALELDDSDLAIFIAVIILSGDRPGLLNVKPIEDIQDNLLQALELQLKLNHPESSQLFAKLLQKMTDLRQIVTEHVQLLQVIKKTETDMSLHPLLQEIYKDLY
SMILES,"activity, negative = inhibition",outcome
CC(=O)Nc1nnc(S(N)(=O)=O)s1,13.6% (inactive),–
O=C(O)CCCCCCCC(=O)O,3.35% (inactive),–
CCCCNC(=O)NS(=O)(=O)c1ccc(C)cc1,–,inactive
COc1cc(Cc2cnc(N)nc2N)cc(OC)c1OC,14.1% (inactive),–
C[C@]12CCC(=O)C=C1CC[C@@H]1[C@@H]2C(=O)C[C@@]2(C)[C@H]1CC[C@]2(O)C(=O)CO,9.98% (inactive),–
NC(=O)N1c2ccccc2C=Cc2ccccc21,–,inactive
Nc1nc(N)c2nc(-c3ccccc3)c(N)nc2n1,12.4% (inactive),–
C[C@]12C=CC(=O)C=C1CC[C@H]1[C@@H]3C[C@@H](O)[C@](O)(C(=O)CO)[C@@]3(C)C[C@H](O)[C@@]12F,8.81% (inactive),–
CC(C)(Oc1ccc(CCNC(=O)c2ccc(Cl)cc2)cc1)C(=O)O,7.14% (inactive),–
CCCCOCCOCCOCc1cc2c(cc1CCC)OCO2,0.619% (inactive),–
CN=C(NC#N)NCCSCc1nc[nH]c1C,12.1% (inactive),–
NC(=Nc1ccccc1)Nc1ccccc1,1.41% (inactive),–
Cc1ccc(S(=O)(=O)NC(=O)NN2CCCCCC2)cc1,-3.33% (inactive),–

# Molecular target: Vitamin D3 receptor (Homo sapiens) (UniProt P11473)
# Sequence (P11473 whole entry, looked up): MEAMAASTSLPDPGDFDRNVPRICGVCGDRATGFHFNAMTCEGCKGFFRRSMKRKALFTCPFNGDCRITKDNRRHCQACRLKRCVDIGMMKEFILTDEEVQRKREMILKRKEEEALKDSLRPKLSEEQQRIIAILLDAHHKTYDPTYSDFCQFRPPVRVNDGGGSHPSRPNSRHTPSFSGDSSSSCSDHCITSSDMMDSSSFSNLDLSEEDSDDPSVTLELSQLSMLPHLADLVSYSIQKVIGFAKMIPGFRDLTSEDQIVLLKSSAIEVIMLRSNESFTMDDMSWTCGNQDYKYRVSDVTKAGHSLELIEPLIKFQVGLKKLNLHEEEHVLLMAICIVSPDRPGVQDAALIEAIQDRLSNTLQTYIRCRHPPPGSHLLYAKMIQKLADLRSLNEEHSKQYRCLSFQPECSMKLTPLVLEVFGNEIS
# Assay: qHTS assay for small molecule antagonists of vitamin D receptor signaling (AID 588541);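 also: receptor activated by calcitriol during compound treatment; % is scaled to controls: 0 for no effect and ±100 for the full control effect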
# Settings: HEK293T VDR-UAS-bla, beta-lactamase ratio, antagonist mode; series mostly up to 76.7 µM; activity change, negative = inhibition: at the top concentration
# Outline: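 VDR-UAS-bla HEK293T cells in 2% charcoal-stripped FBS were stimulated with 1-alpha,25-dihydroxyvitamin D3 (3 nM final) plus compound for 16 h at 37 C. The beta-lactamase CCF4 readout was normalized to 50 nM agonist and DMSO, and Hill fits gave IC50.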
SMILES,"activity change, negative = inhibition",outcome
O=C(O)CCCCCCCC(=O)O,5.33% (inactive),–
CCCCNC(=O)NS(=O)(=O)c1ccc(C)cc1,–,inactive
COc1cc(Cc2cnc(N)nc2N)cc(OC)c1OC,-5.88% (inactive),–
C[C@]12CCC(=O)C=C1CC[C@@H]1[C@@H]2C(=O)C[C@@]2(C)[C@H]1CC[C@]2(O)C(=O)CO,7.17% (inactive),–
C[C@]12C=CC(=O)C=C1CC[C@H]1[C@@H]3C[C@@H](O)[C@](O)(C(=O)CO)[C@@]3(C)C[C@H](O)[C@@]12F,1.76% (inactive),–
CC(C)(Oc1ccc(CCNC(=O)c2ccc(Cl)cc2)cc1)C(=O)O,4.5% (inactive),–
O=c1[nH]c(=O)n([C@H]2C[C@H](O)[C@@H](CO)O2)cc1Br,-8.15% (inactive),–
CN=C(NC#N)NCCSCc1nc[nH]c1C,-1.62% (inactive),–
Cc1ccc(S(=O)(=O)NC(=O)NN2CCCCCC2)cc1,-0.365% (inactive),–

# Molecular target: Vitamin D3 receptor (Homo sapiens) (UniProt P11473)
# Assay: qHTS assay for small molecule agonists of vitamin D receptor signaling (AID 588543);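 also: 0% = DMSO basal and 100% = reference agonist control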
# Settings: HEK293T VDR-UAS-bla, beta-lactamase ratio, 16 h; series mostly up to 76.8 µM; activation: at the top concentration
# Outline: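 Measured: β-lactamase reporter activity (CCF4, 405 nm excitation, 460/530 nm emission) in HEK293T VDR-UAS-bla cells after 16 h compound exposure at 37 °C. Normalization against 50 nM 1α,25-dihydroxyvitamin D3 and DMSO; Hill-fit EC50.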
SMILES,activation,outcome
CC(=O)[C@@]1(O)CC[C@H]2[C@@H]3CCC4=CC(=O)CC[C@]4(C)[C@H]3CC[C@@]21C,-3.92% (inactive),–
O=C(O)CCCCCCCC(=O)O,6.89% (inactive),–
CCCCNC(=O)NS(=O)(=O)c1ccc(C)cc1,–,inactive
COc1cc(Cc2cnc(N)nc2N)cc(OC)c1OC,-0.668% (inactive),–
C[C@]12CCC(=O)C=C1CC[C@@H]1[C@@H]2C(=O)C[C@@]2(C)[C@H]1CC[C@]2(O)C(=O)CO,-3.75% (inactive),–
C[C@]12C=CC(=O)C=C1CC[C@H]1[C@@H]3C[C@@H](O)[C@](O)(C(=O)CO)[C@@]3(C)C[C@H](O)[C@@]12F,-2.09% (inactive),–
CC(C)(Oc1ccc(CCNC(=O)c2ccc(Cl)cc2)cc1)C(=O)O,-2.42% (inactive),–
O=c1[nH]c(=O)n([C@H]2C[C@H](O)[C@@H](CO)O2)cc1Br,3.81% (inactive),–
Nc1ncn([C@@H]2O[C@H](CO)[C@@H](O)[C@H]2O)c(=O)n1,–,inactive
CN=C(NC#N)NCCSCc1nc[nH]c1C,-0.174% (inactive),–
Cc1ccc(S(=O)(=O)NC(=O)NN2CCCCCC2)cc1,5.36% (inactive),–

# Test system: not listed separately
# Assay: qHTS assay for small molecule agonists of retinoid X receptor alpha signaling (AID 588544);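 as to activation: 0% = DMSO basal wells and 100% = reference agonist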
# Settings: HEK293T RXRa-UAS-bla, beta-lactamase reporter, 18 h; 530 nm emission
row,SMILES,max response
1,CC(=O)[C@@]1(O)CC[C@H]2[C@@H]3CCC4=CC(=O)CC[C@]4(C)[C@H]3CC[C@@]21C,13.3%
2,CC(=O)Nc1nnc(S(N)(=O)=O)s1,-3.24%
3,O=C(O)CCCCCCCC(=O)O,-21.3%
4,CCCCNC(=O)NS(=O)(=O)c1ccc(C)cc1,-17.3%
5,COc1cc(Cc2cnc(N)nc2N)cc(OC)c1OC,1.73%
6,C[C@]12CCC(=O)C=C1CC[C@@H]1[C@@H]2C(=O)C[C@@]2(C)[C@H]1CC[C@]2(O)C(=O)CO,17.3%
7,NC(=O)N1c2ccccc2C=Cc2ccccc21,-3.76% and -20.7%
8,COc1ccc(CN(CCN(C)C)c2ccccn2)cc1,16.3%
9,C[C@]12C=CC(=O)C=C1CC[C@H]1[C@@H]3C[C@@H](O)[C@](O)(C(=O)CO)[C@@]3(C)C[C@H](O)[C@@]12F,-12%
10,CC(C)(Oc1ccc(CCNC(=O)c2ccc(Cl)cc2)cc1)C(=O)O,19.7%
11,O=c1[nH]c(=O)n([C@H]2C[C@H](O)[C@@H](CO)O2)cc1Br,16.6%
12,CCCCOCCOCCOCc1cc2c(cc1CCC)OCO2,14.8% and -2.85%
13,Nc1ncn([C@@H]2O[C@H](CO)[C@@H](O)[C@H]2O)c(=O)n1,-23.8%
14,CN=C(NC#N)NCCSCc1nc[nH]c1C,10.9%
15,NC(=Nc1ccccc1)Nc1ccccc1,3.91%
16,Cc1ccc(S(=O)(=O)NC(=O)NN2CCCCCC2)cc1,-3.25%

# Molecular target: Retinoic acid receptor RXR-alpha (Homo sapiens) (UniProt P19793)
# Sequence (P19793 whole entry, looked up): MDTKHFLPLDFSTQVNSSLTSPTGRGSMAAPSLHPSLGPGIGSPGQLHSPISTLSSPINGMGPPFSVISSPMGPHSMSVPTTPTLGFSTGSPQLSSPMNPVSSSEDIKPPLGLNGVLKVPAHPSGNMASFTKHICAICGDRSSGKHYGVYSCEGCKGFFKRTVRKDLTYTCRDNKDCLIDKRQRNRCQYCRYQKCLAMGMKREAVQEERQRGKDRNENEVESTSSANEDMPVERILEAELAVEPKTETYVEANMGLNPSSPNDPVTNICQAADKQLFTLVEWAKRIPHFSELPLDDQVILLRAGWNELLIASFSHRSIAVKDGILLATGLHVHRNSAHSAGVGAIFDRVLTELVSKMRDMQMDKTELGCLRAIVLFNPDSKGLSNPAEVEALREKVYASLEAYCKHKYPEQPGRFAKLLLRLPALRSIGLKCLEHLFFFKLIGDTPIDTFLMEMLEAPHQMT
# Assay: as above
# Settings: HEK293T RXRa-UAS-bla, beta-lactamase reporter, 18 h; series mostly up to 76.7 µM; activation: at the top concentration
SMILES,activation,outcome
CC(=O)[C@@]1(O)CC[C@H]2[C@@H]3CCC4=CC(=O)CC[C@]4(C)[C@H]3CC[C@@]21C,-11.7% (inactive),–
CC(=O)Nc1nnc(S(N)(=O)=O)s1,0.647% (inactive),–
O=C(O)CCCCCCCC(=O)O,15.6% (inactive),–
CCCCNC(=O)NS(=O)(=O)c1ccc(C)cc1,-2.9% (inactive),–
COc1cc(Cc2cnc(N)nc2N)cc(OC)c1OC,-2.08% (inactive),–
C[C@]12CCC(=O)C=C1CC[C@@H]1[C@@H]2C(=O)C[C@@]2(C)[C@H]1CC[C@]2(O)C(=O)CO,-17.7% (inactive),–
NC(=O)N1c2ccccc2C=Cc2ccccc21,–,inactive
COc1ccc(CN(CCN(C)C)c2ccccn2)cc1,-12.7% (inactive),–
C[C@]12C=CC(=O)C=C1CC[C@H]1[C@@H]3C[C@@H](O)[C@](O)(C(=O)CO)[C@@]3(C)C[C@H](O)[C@@]12F,11.2% (inactive),–
CC(C)(Oc1ccc(CCNC(=O)c2ccc(Cl)cc2)cc1)C(=O)O,-13% (inactive),–
O=c1[nH]c(=O)n([C@H]2C[C@H](O)[C@@H](CO)O2)cc1Br,-4.85% (inactive),–
CCCCOCCOCCOCc1cc2c(cc1CCC)OCO2,–,inactive
Nc1ncn([C@@H]2O[C@H](CO)[C@@H](O)[C@H]2O)c(=O)n1,19.6% (inactive),–
CN=C(NC#N)NCCSCc1nc[nH]c1C,-5% (inactive),–
NC(=Nc1ccccc1)Nc1ccccc1,-21.9% (inactive),–
Cc1ccc(S(=O)(=O)NC(=O)NN2CCCCCC2)cc1,17% (inactive),–
